Our source for the outcome, Potency and max response values is PubChem BioAssay (NCATS).

Each structure is given as a SMILES string. Values without a mark were called inactive. Inconclusive results are not listed. Activity calls are given as the source filed them. Unless noted, calls follow the shape of the dose curve; as a rule, active = well fitted curve in the direction sought with a large enough effect; inconclusive = small, poorly fitted or top-dose-only effect, or another doubt; inactive = no such curve, though single readings can be large; an effect the other way counts as inactive or inconclusive.

A short description of experiment [1]: qHTS for compounds that reverse cellular toxicity of Amyloid beta (A-beta) peptide in yeast: LOPAC Validation Assay (AID 720559).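 Also: plate controls were DMSO for no effect and equimolar ferric chloride plus clioquinol rescue for full effect.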 An outline of the steps:
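Rescue of A-beta toxicity was scored as yeast growth by 600 nm absorbance after 48 hr at 30 C with compound. Normalization used DMSO (negative) and equimolar ferric chloride plus clioquinol (positive).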
(In general: qHTS replaces the single test concentration by a dilution series.)

A short description of experiment [2]: qHTS for Activators of Parkin Expression: LOPAC Validation Assay (NLuc Reporter) (AID 720572). Summed up: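 NLuc signal, read 10 min after reagent and following a prior FLuc read, is normalized to DMSO (0) and positive controls (100%). Cells: neuronal Parkin-promoter coincidence reporter line; compounds tested 7-point, 24 h, 37 C, 5% CO2.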
Experiment [3] is described as follows: qHTS for Activators of Parkin Expression: LOPAC Validation Assay (FLuc Reporter) (AID 720573; also: potency is read from the fitted curve at half-maximal effect). As to conditions: Cell line, PRKN promoter firefly luciferase reporter. An outline of the steps:
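FLuc signal from Parkin-promoter coincidence reporter neuronal cells, normalized to DMSO and positive control (100%). Cells (1,500/well) pre-incubated 24 h, then exposed to LOPAC compounds in 7-point dose response for 24 h at 37 C, 5% CO2.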

Experiment [4] has as its target T1, Hexokinase-4 (Homo sapiens) + Glucokinase regulatory protein (Homo sapiens) (UniProt P35557+Q14397). Description: qHTS assay for inhibitors of recombinant human GCK-GKRP interaction: Diaphorase-coupled assay (AID 743205). An outline of the steps: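 A kinetic fluorescence read (Ex 525/Em 590 nm, every minute for 30 minutes) tracked resorufin from a G6PDH-diaphorase coupled GCK reaction. It contained 10 nM GST-GCK, 10 nM FLAG-GKRP, 5 mM glucose, 0.4 mM ATP in Hepes pH 7.6. Normalized to with/without-enzyme DMSO controls.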

Experiment [5] deals with T1, Hexokinase-4 (Homo sapiens) + Glucokinase regulatory protein (Homo sapiens). The experiment is described as follows: qHTS assay for inhibitors of recombinant human GCK-GKRP interaction: ADP-Glo assay (AID 743206).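 Also: plate controls were DMSO plus enzyme for no effect and no enzyme for full effect.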 An outline of the steps:
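Pin-transferred compounds meet a 15 nM GST-GCK/15 nM FLAG-GKRP/2 uM S6P mix (dispense concentrations). ATP is then added to 0.4 mM final with 5 mM glucose, and the reaction runs 60 min at room temperature. ADP is quantified luminescently.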

Experiment [6] has the same target. The experiment is described as follows: qHTS assay for inhibitors of recombinant human GCK-GKRP interaction: HTRF assay (AID 743207).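 Also: 0% = DMSO with GCK present and -100% = DMSO wells lacking GCK.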 An outline of the steps: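 After 60 min equilibration at room temperature with anti-FLAG XL665 and anti-GST antibodies, FRET ratio (665/615 nm, excitation 320 nm) was read. Proteins: GST-GCK and FLAG-GKRP, each 5 nM, plus 2 uM S6P, pH 7.1 buffer; GCK-free wells define minimum signal.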

Experiment [7] can be described thus: qHTS assay for small molecule agonists of the antioxidant response element (ARE) signaling pathway measured by Nrf2-dependant transcriptional activity (AID 720636; active = well fitted curve in the direction sought with a large enough effect in the repeat runs; an effect the other way counts as inactive or inconclusive;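 also: HepG2 cells with an ARE-driven luciferase reporter; % of control where 0% means no effect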). Summed up:
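Nrf2-dependent transcription is measured in ARE-luc HepG2 cells: compound is applied for 16 hr at 37 C after a 6 hr attachment period, and luciferase activity is quantified by luminescence using ONE-Glo.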

Experiment [8] is described as follows: qHTS assay for small molecule agonists of the antioxidant response element (ARE) signaling pathway measured by Nrf2-dependant transcriptional activity - cell viability counter screen (AID 720653; active = well fitted curve in the direction sought with a large enough effect in the repeat runs; an effect the other way counts as inactive or inconclusive; also: % is scaled to controls: 0 for no effect and ±100 for the full control effect). As to conditions: ARE-bla HepG2 viability, CellTiter-Glo ATP luminescence, 16 h; stronger effect = lower value. An outline of the steps: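 ARE-bla HepG2 cells treated with compounds for 16 h at 37C; this counter screen measures viability as intracellular ATP by CellTiter-Glo luminescence after 30 min at room temperature.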

The nature of experiment [9]: qHTS assay for cell viability of HEK293 cells (AID 743288). Also: % is scaled to controls: 0 for no effect and ±100 for the full control effect; nearly all actives have a fitted effect of over 50% in size. As to conditions: ATP luminescence (CellTiter-Glo), 18 h, stronger effect = lower value. Summed up: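 Readout is luciferase-coupled ATP content (CellTiter-Glo luminescence, 30 min room temperature) as a measure of metabolically competent cells. Parental HEK293 cells were plated 5 h or more before compound addition, then treated 18 h at 37 C.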

T1 sequence (P35557 whole entry, looked up): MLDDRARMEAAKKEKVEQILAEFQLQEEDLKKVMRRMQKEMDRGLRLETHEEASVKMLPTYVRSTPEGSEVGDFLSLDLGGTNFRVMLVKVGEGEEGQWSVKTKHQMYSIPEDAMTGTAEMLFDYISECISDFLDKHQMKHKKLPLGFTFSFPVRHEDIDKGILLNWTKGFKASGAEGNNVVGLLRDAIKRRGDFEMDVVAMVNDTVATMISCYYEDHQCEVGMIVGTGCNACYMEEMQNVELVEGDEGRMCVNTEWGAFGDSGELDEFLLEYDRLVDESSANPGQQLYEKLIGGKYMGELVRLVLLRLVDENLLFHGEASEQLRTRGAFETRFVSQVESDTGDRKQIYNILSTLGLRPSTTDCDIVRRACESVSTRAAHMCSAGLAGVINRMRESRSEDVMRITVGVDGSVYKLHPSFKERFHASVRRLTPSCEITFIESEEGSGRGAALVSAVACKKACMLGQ
T1 sequence (Q14397 whole entry, looked up): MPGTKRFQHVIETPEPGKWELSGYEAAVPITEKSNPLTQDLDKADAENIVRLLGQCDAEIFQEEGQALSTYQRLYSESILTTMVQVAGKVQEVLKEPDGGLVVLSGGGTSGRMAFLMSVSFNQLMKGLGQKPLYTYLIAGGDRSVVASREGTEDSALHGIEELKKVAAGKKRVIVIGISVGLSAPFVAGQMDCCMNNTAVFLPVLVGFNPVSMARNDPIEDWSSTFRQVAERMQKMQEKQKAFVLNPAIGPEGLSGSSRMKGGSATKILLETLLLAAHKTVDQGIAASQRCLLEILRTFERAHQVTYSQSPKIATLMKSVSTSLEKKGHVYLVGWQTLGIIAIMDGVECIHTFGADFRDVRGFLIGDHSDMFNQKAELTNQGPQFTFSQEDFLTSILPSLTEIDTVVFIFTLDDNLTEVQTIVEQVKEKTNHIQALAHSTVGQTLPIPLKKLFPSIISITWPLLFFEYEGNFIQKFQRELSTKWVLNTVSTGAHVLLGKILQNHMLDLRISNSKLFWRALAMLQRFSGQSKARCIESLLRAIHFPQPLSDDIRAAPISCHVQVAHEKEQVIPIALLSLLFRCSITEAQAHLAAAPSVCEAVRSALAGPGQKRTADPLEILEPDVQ

Take `O=c1c2ccccc2nc2n1CCc1c-2[nH]c2ccccc12`: the call in experiment [1], in experiment [2], in experiment [4], in experiment [5] and in [6] was inactive. In addition, the Potency in experiment [3] was 820 nM (active).
In the case of `O=C(O)CCCc1c[nH]c2ccccc12`, the outcome in [7] was inactive. The results for the max response in experiment [8] and in [9] were 0.64% and -3.33%, respectively.
